Test [1] in a line: NCI Yeast Anticancer Drug Screen. Data for the rad50 strain (AID 155).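 Also: 0% = growth of vehicle-only cultures of the same strain.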 The conditions noted are these: S. cerevisiae rad50 strain growth inhibition, stronger effect = higher value. A digest of the protocol:
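A DNA repair-deficient yeast mutant serves as the test organism; compound-induced growth inhibition is calculated against vehicle-treated cells.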

A short description of test [2]: NCI Yeast Anticancer Drug Screen. Data for the mec2-1 strain (AID 157). The conditions noted are these: S. cerevisiae mec2-1 strain, stronger effect = higher value. A digest of the protocol: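 Readout is yeast growth inhibition, normalised to vehicle-treated controls, in the mec2-1 strain exposed to compound.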
The nature of test [3]: NCI Yeast Anticancer Drug Screen. Data for the sgs1 mgt1 strain (AID 161).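 Also: 0% = growth of cultures given vehicle only.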 As to conditions: S. cerevisiae sgs1 mgt1 strain, stronger effect = higher value. A digest of the protocol:
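Percent growth inhibition was derived by comparing compound-exposed mutant yeast with vehicle-exposed cultures. The strain carries alterations in DNA damage repair.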

A short description of test [4]: NCI Yeast Anticancer Drug Screen. Data for the cln2 rad14 strain (AID 165).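 Also: 0% = growth equal to vehicle treated cultures.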 The conditions noted are these: S. cerevisiae cln2 rad14 strain, stronger effect = higher value. A digest of the protocol: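 Relative to vehicle controls, growth inhibition of compound-treated cln2 rad14 yeast was recorded.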
Test [5] in a line: NCI Yeast Anticancer Drug Screen. Data for the bub3 strain (AID 167). The conditions noted are these: S. cerevisiae bub3 mutant strain, stronger effect = higher value. The essentials: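 Inhibition values come from growth of compound-treated mutant yeast normalised to vehicle-treated controls.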
Test [6] in a line: NCI Yeast Anticancer Drug Screen. Data for the mlh1 rad18 strain (AID 175). The conditions noted are these: S. cerevisiae mlh1 rad18 strain growth inhibition, stronger effect = higher value. A digest of the protocol:
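Test agents were incubated with a yeast strain of defined genotype (DNA damage repair defect). Inhibition of growth was derived by comparison with vehicle-exposed cultures.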

[7] abbreviates: at 5.0 µM (retest, dose inferred, filed as 0.5).
The mark [8] stands for this setting: at 50.0 µM (retest, dose inferred, filed as 5.0).

This is part of a sample that, as a whole, favours compounds with a hit. Of some 79,000 tested, about 15% had one in any assay. Values without a mark were called inactive. Activity calls are given as the source filed them. Rule as the data show it: active = growth inhibition above about 70%; inactive = the rest.

On to `S=C(N/N=C(/c1ccccc1)c1ccccn1)Nc1cccc(Cl)c1`, for which the growth inhibition in test [1] (setting [7]) was 48%; in test [1] (setting [8]), 88% (active); in test [1] (at 50.0 µM), 2.05%; in test [2] (setting [7]) it was 32%; in test [2] (setting [8]) it was 91% (active); in test [2] (at 50.0 µM) it was 3.3%. The growth inhibition is 24% in test [3] (setting [7]); 88% (active) in test [3] (setting [8]); 41.6% in test [3] (at 50.0 µM); 25% in test [4] (setting [7]); 88% (active) in test [4] (setting [8]); 17.6% in test [4] (at 50.0 µM). In addition, the growth inhibition is 40% in test [5] (setting [7]); 85% (active) in test [5] (setting [8]); 20.1% in test [5] (at 50.0 µM); 36% in test [6] (setting [7]); 89% (active) in test [6] (setting [8]); 26.1% in test [6] (at 50.0 µM).

As for `CCN(CC)CCNc1nc(N)c2nc(-c3ccccc3)c(-c3ccccc3)nc2n1`, the growth inhibition in test [1] (setting [7]) is -4%; in test [1] (setting [8]) it was 51%; in test [1] (at 50.0 µM), 95.3% (active); in test [2] (setting [7]), -3%; in test [2] (setting [8]) it was 22%; in test [2] (at 50.0 µM), 15.5%. For the same compound, the growth inhibition in test [3] (setting [7]) was -4%; in test [3] (setting [8]) it was 36%; in test [3] (at 50.0 µM) it was 90.5% (active); in test [4] (setting [7]), -1%; in test [4] (setting [8]), 5%; in test [4] (at 50.0 µM) it was 27.6%. The growth inhibition was -22% in test [5] (setting [7]); 36% in test [5] (setting [8]); 61.7% in test [5] (at 50.0 µM); -5% in test [6] (setting [7]); 56% in test [6] (setting [8]); 85.8% (active) in test [6] (at 50.0 µM).

On to `O=C1C=CC(=O)c2c(O)c(N3CCC[C@H]3CO)c(Cl)c(O)c21`, for which the growth inhibition in test [1] (setting [7]) was 20%; in test [1] (setting [8]), 90% (active); in test [1] (at 50.0 µM), 61.2%; in test [2] (setting [7]), 14%; in test [2] (setting [8]), 90% (active); in test [2] (at 50.0 µM), 78.9% (active). For the same compound, the growth inhibition was 19% in test [3] (setting [7]); 95% (active) in test [3] (setting [8]); 23.9% in test [3] (at 50.0 µM); 13% in test [4] (setting [7]); 51% in test [4] (setting [8]); 20% in test [4] (at 50.0 µM). For the same compound, the growth inhibition in test [5] (setting [7]) was 25%; in test [5] (setting [8]) it was 97% (active); in test [5] (at 50.0 µM), 34.5%; in test [6] (setting [7]), 31%; in test [6] (setting [8]) it was 90% (active); in test [6] (at 50.0 µM), 41.6%.

Take `O=C1CCCc2cc3c(nc21)C(=O)CCC3`: the growth inhibition in test [1] (setting [7]) was -8%; in test [1] (setting [8]) it was -3%; in test [1] (at 50.0 µM), 14.7%; in test [2] (setting [7]) it was -11%; in test [2] (setting [8]) it was 0%; in test [2] (at 50.0 µM), 12.6%. Also, the growth inhibition in test [3] (setting [7]) was 3%; in test [3] (setting [8]), 0%; in test [3] (at 50.0 µM), 13.1%; in test [4] (setting [7]), -7%; in test [4] (setting [8]), 2%; in test [4] (at 50.0 µM), 47.7%. The growth inhibition in test [5] (setting [7]) was -6%; in test [5] (setting [8]) it was 1%; in test [5] (at 50.0 µM), 0.6%; in test [6] (setting [7]), 10%; in test [6] (setting [8]) it was -9%; in test [6] (at 50.0 µM) it was 2.5%.

For `CC(=O)c1csc2c1C(=O)c1scc(C(C)=O)c1C2=O`, the growth inhibition in test [1] (setting [7]) was 26%; in test [1] (setting [8]) it was 48%; in test [1] (at 50.0 µM), 48.5%; in test [2] (setting [7]), 27%; in test [2] (setting [8]), 49%; in test [2] (at 50.0 µM) it was 30.9%. Moreover, the growth inhibition was 24% in test [3] (setting [7]); 43% in test [3] (setting [8]); 90.3% (active) in test [3] (at 50.0 µM); 14% in test [4] (setting [7]); 36% in test [4] (setting [8]); 88.6% (active) in test [4] (at 50.0 µM). Further, the growth inhibition in test [5] (setting [7]) is 37%; in test [5] (setting [8]), 47%; in test [5] (at 50.0 µM), 90.3% (active); in test [6] (setting [7]) it was 32%; in test [6] (setting [8]), 49%; in test [6] (at 50.0 µM), 87% (active).

`CC1=NN(C(=O)c2ccc(Cl)cc2)C(=O)C1N=Nc1ccc(S(=O)(=O)Nc2ncccn2)cc1` (stereo not given): the growth inhibition is 61% in test [1] (setting [7]); 93% (active) in test [1] (setting [8]); 55.7% in test [1] (at 50.0 µM); 4% in test [2] (setting [7]); 51% in test [2] (setting [8]); 13.2% in test [2] (at 50.0 µM). Also, the growth inhibition in test [3] (setting [7]) was 11%; in test [3] (setting [8]) it was 8%; in test [3] (at 50.0 µM), 10.8%; in test [4] (setting [7]) it was -6%; in test [4] (setting [8]), 2%; in test [4] (at 50.0 µM), 19.4%. Besides, the growth inhibition in test [5] (setting [7]) is -2%; in test [5] (setting [8]), -8%; in test [5] (at 50.0 µM) it was -6.7%; in test [6] (setting [7]) it was 6%; in test [6] (setting [8]), 20%; in test [6] (at 50.0 µM) it was 17.4%.

As to `O/N=C/c1cc(Cl)cc(Cl)c1O`, the growth inhibition in test [1] (setting [7]) is 96% (active); in test [1] (setting [8]), 96% (active); in test [1] (at 50.0 µM), 97.7% (active); in test [2] (setting [7]), 93% (active); in test [2] (setting [8]), 89% (active); in test [2] (at 50.0 µM), 95.1% (active). Moreover, the growth inhibition is 53% in test [3] (setting [7]); 47% in test [3] (setting [8]); 98% (active) in test [3] (at 50.0 µM); 80% (active) in test [4] (setting [7]); 94% (active) in test [4] (setting [8]); 96.7% (active) in test [4] (at 50.0 µM). Further, the growth inhibition in test [5] (setting [7]) was 85% (active); in test [5] (setting [8]), 94% (active); in test [5] (at 50.0 µM), 73.5% (active); in test [6] (setting [7]), 97% (active); in test [6] (setting [8]), 95% (active); in test [6] (at 50.0 µM) it was 97.8% (active).

Turning to `Cc1ccc(C)c(NC(=O)CCC(=O)C(C#N)c2cccc3ccccc23)c1` (stereo not given), the growth inhibition in test [1] (setting [7]) is -22%; in test [1] (setting [8]), 10%; in test [1] (at 50.0 µM), -25.4%; in test [2] (setting [7]), 3%; in test [2] (setting [8]) it was 11%; in test [2] (at 50.0 µM), 14.4%. Moreover, the growth inhibition in test [3] (setting [7]) is -12%; in test [3] (setting [8]), -4%; in test [3] (at 50.0 µM), 15.9%; in test [4] (setting [7]) it was -6%; in test [4] (setting [8]), 8%; in test [4] (at 50.0 µM) it was -23.5%. The growth inhibition in test [5] (setting [7]) was -5%; in test [5] (setting [8]), 5%; in test [5] (at 50.0 µM) it was 10.3%; in test [6] (setting [7]) it was 1%; in test [6] (setting [8]), 3%; in test [6] (at 50.0 µM), 20.6%.

`O=C(O)CCSSCCCCCS(=O)O`: the growth inhibition in test [1] (setting [7]) was -5%; in test [1] (setting [8]), -4%; in test [1] (at 50.0 µM) it was 54.9%; in test [2] (setting [7]) it was 4%; in test [2] (setting [8]), 10%; in test [2] (at 50.0 µM), -1.9%. In addition, the growth inhibition in test [3] (setting [7]) is -1%; in test [3] (setting [8]) it was 0%; in test [3] (at 50.0 µM), 7.95%; in test [4] (setting [7]), -10%; in test [4] (setting [8]) it was -22%; in test [4] (at 50.0 µM), 1%. In addition, the growth inhibition is -3% in test [5] (setting [7]); 9% in test [5] (setting [8]); 13% in test [5] (at 50.0 µM); 0% in test [6] (setting [7]); 9% in test [6] (setting [8]); 13% in test [6] (at 50.0 µM).

Take `Clc1ccc2[nH]c(-c3ccccc3)c(-c3ccccn3)c2c1`: the growth inhibition in test [1] (setting [7]) was 81% (active); in test [1] (setting [8]), 94% (active); in test [1] (at 50.0 µM), 96.2% (active); in test [2] (setting [7]), 80% (active); in test [2] (setting [8]), 98% (active); in test [2] (at 50.0 µM), 94.5% (active). Besides, the growth inhibition in test [3] (setting [7]) was 93% (active); in test [3] (setting [8]), 98% (active); in test [3] (at 50.0 µM), 97.7% (active); in test [4] (setting [7]), 81% (active); in test [4] (setting [8]) it was 97% (active); in test [4] (at 50.0 µM) it was 94% (active). Further, the growth inhibition was 93% (active) in test [5] (setting [7]); 97% (active) in test [5] (setting [8]); 96.7% (active) in test [5] (at 50.0 µM); 96% (active) in test [6] (setting [7]); 97% (active) in test [6] (setting [8]); 95.4% (active) in test [6] (at 50.0 µM).

Source of the values: PubChem BioAssay (NCI).
